Assay [1] can be described thus: APR_HepG2_CellCycleArrest_24hr: Apredica 24-hour HepG2 Assay for Cell Cycle Arrest (AID 2282905).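 Note: cell cycle arrest scored as ratio of 2N to 4N nuclear DNA content.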 The note with it: imaging, actives raise or lower the signal. Summed up:
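Compounds (0.39 to 200 uM, final DMSO 0.5% v/v) are applied to HepG2 cells for 24 hours; cells are then fixed, permeabilized and nuclei labeled with Hoechst 33342. Automated imaging measures DNA content, and activity is fitted in both directions against DMSO.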

A short description of assay [2]: APR_HepG2_NuclearSize_24hr: Apredica 24-hour HepG2 Assay for Nuclear Size (AID 2282907). The note with it: high-content imaging, actives raise or lower the signal. Summed up: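 Nuclear size is measured by fluorescence high-content imaging of Hoechst-labelled HepG2 nuclei after 24 hr of treatment (0.39–200 uM, 0.5% DMSO). Cells are fixed in 3.7% formaldehyde before staining, and DMSO serves as the baseline for bidirectional curve fitting.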

A short description of assay [3]: APR_HepG2_CellLoss_24hr: Apredica 24-hour HepG2 Assay for Cell Loss (AID 2282908).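 For AC50: fit in both directions so a hit may be cell loss or gain.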 The note with it: high-content imaging. The gist of the method: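 Nuclear count serves as the viability measure: treated cells are fixed, permeabilized and labelled with Hoechst 33342, and six images per well are analysed to identify valid nuclei. Doses span 0.39–200 uM, and activity in either direction is scored against DMSO.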

Assay [4] in a line: APR_HepG2_MicrotubuleCSK_24hr: Apredica 24-hour HepG2 Assay for Microtubule CSK Stabilty (AID 2282909). The note with it: HepG2 microtubule cytoskeleton imaging, actives raise or lower the signal. Summed up:
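Compounds were applied to HepG2 cells for 24 hours across 0.39–200 uM in duplicate, with final DMSO at 0.5% v/v. Fixed, permeabilized cells were labeled for alpha-tubulin and nuclei, and tubulin fluorescence was quantified by imaging, fitted bidirectionally against DMSO.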

The nature of assay [5]: APR_HepG2_MitoMembPot_24hr: Apredica 24-hour HepG2 Assay for Mitochondrial Membrane Potential (AID 2282911). The note with it: imaging, actives raise or lower the signal. Summed up: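 Cells are dosed for 24 hr across 0.39 to 200 uM with solvent held at 0.5% DMSO. They are then stained with 250 nM MitoTracker Red CMXRos for 30 min, fixed in 3.7% formaldehyde and imaged.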

A short description of assay [6]: APR_HepG2_MitoMass_24hr: Apredica 24-hour HepG2 Assay for Mitochondrial Mass (AID 2282912). The note with it: high-content imaging, actives raise or lower the signal. The gist of the method:
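After 24 hr of treatment at 0.39 to 200 uM, HepG2 cells take up 250 nM MitoTracker Red CMXRos for 30 min and are then fixed with 3.7% formaldehyde. Per-well images are quantified, and any change in either direction is scored against solvent.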

Assay [7] can be described thus: APR_HepG2_p53Act_24hr: Apredica 24-hour HepG2 Assay for p53 Activation (AID 2282913).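 Note: p53 protein immunofluorescence averaged per cell in HepG2 with Hoechst nuclei.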 The following applies: high-content imaging, actives raise or lower the signal. The gist of the method: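 Human HepG2 liver cells; 24 hr cpd treatment, 0.39–200 uM, 0.5% DMSO final. Fixed in 3.7% formaldehyde, permeabilized with 0.5% Triton X-100, stained with anti-p53/Cy5 plus Hoechst 33342. Six images per well at 20x; gain or loss vs DMSO.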

Assay [8] in a line: APR_HepG2_CellCycleArrest_72hr: Apredica 72-hour HepG2 Assay for Cell Cycle Arrest (AID 2282914). The following applies: high-content imaging, actives raise or lower the signal. Summed up:
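Read-out is Hoechst-stained nuclear DNA content measured by automated fluorescence imaging (20x, six images per well), fitted in both directions relative to DMSO. Human HepG2 liver cells received 0.39–200 uM compound for 72 hr at 0.5% v/v DMSO.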

Assay [9] in a line: APR_HepG2_CellLoss_72hr: Apredica 72-hour HepG2 Assay for Cell Loss (AID 2282915). The note with it: high-content imaging. The gist of the method: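 HepG2 cells exposed 72 h to compound at 0.39–200 uM (10 concentrations, duplicate) in 0.5% DMSO. Fixed with 3.7% formaldehyde and Hoechst 33342-stained. Imaged at 20x; nuclear count gives cell number, fitted bidirectionally versus DMSO.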

Assay [10] in a line: APR_HepG2_P-H2AX_72hr: Apredica 72-hour HepG2 Assay for H2AX Phosphorylation (AID 2282916).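 Note: phospho-histone H2A.x immunostain intensity per cell marking DNA damage.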 The note with it: imaging, actives raise or lower the signal. Summed up:
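Human hepatoma HepG2 cells are dosed across ten concentrations (0.39 to 200 uM, 0.5% v/v DMSO) and incubated 72 hr. Phospho-histone H2A.x is then detected by antibody staining alongside c-Jun and Hoechst, and quantified by automated fluorescence imaging.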

The nature of assay [11]: APR_HepG2_MitoticArrest_72hr: Apredica 72-hour HepG2 Assay for Mitotic Arrest (AID 2282918). The note with it: high-content imaging, actives raise or lower the signal. Summed up:
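Read-out is phospho-histone H3 immunofluorescence with Hoechst nuclear segmentation, imaged at 20x. Human HepG2 liver cells received ten concentrations (0.39–200 uM, final DMSO 0.5% v/v) for 72 hr before fixation. Gain or loss of signal was fitted relative to DMSO.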

Assay [12] can be described thus: APR_HepG2_MicrotubuleCSK_72hr: Apredica 72-hour HepG2 Assay for Microtubule CSK Stabilty (AID 2282919). The following applies: HepG2 microtubule cytoskeleton, high-content imaging, actives raise or lower the signal. Summed up:
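HepG2, 72 hr cmpd exposure, 0.39–200 uM (10 pts, duplicate), 0.5% DMSO. 3.7% formaldehyde fix, 0.5% Triton perm, anti-alpha-tubulin/Cy5 plus Hoechst. HCS fluorescence intensity; bidirectional fit vs DMSO baseline; taxol as positive control.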

The nature of assay [13]: APR_HepG2_P-H2AX_24hr: Apredica 24-hour HepG2 Assay for H2AX Phosphorylation (AID 2282920). The following applies: high-content imaging, actives raise or lower the signal. The gist of the method:
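HepG2, 24 hr, cpd 0.39–200 uM (10 conc, duplicate), DMSO 0.5% v/v final. Fix 3.7% formaldehyde, Triton X-100 permeabilize, anti-phospho-H2A.x 1:200 + Hoechst 2 ug/mL. Imaged, bidirectional fit vs DMSO.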

Assay [14] in a line: APR_HepG2_StressKinase_72hr: Apredica 72-hour HepG2 Assay for Stress Kinase (AID 2282921). The following applies: HepG2 stress kinase (phospho-c-Jun) imaging, actives raise or lower the signal. The gist of the method: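 After a 72 h compound treatment spanning 0.39 to 200 uM, formaldehyde-fixed cells are labelled for phosphorylated c-Jun and nuclei, imaged by automated fluorescence microscopy, and activity is fitted in both directions relative to DMSO controls.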

Assay [15] can be described thus: APR_HepG2_StressKinase_24hr: Apredica 24-hour HepG2 Assay for Stress Kinase (AID 2282922). The note with it: HepG2 stress kinase (phospho-c-Jun) imaging, actives raise or lower the signal. The gist of the method: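 Read-out: phospho-c-Jun immunofluorescence (Cy3 secondary) quantified by high-content imaging at 20x, nuclei defined by Hoechst 33342. Human HepG2 liver cells dosed 24 hr, 0.39–200 uM, DMSO 0.5% v/v; gain or loss of signal fitted relative to DMSO.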

Assay [16] in a line: APR_HepG2_p53Act_72hr: Apredica 72-hour HepG2 Assay for p53 Activation (AID 2282923).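 Note: average cellular p53 protein immunofluorescence intensity in HepG2 cells.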 The following applies: high-content imaging, actives raise or lower the signal. Summed up:
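Imaging-based endpoint: after 72 hr compound exposure (up to 200 uM, 0.5% DMSO), fixed and permeabilized monolayers were labelled with anti-p53 antibody and imaged; signal change in either direction was fitted relative to DMSO controls.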

Assay [17] is described as follows: APR_HepG2_MitoMass_72hr: Apredica 72-hour HepG2 Assay for Mitochondrial Mass (AID 2282924).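 Note: MitoTracker Red CMXRos stain intensity per cell imaged as mitochondrial mass.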 The note with it: high-content imaging, actives raise or lower the signal. Summed up: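 Read-out: MitoTracker Red fluorescence intensity from automated imaging (20x, six fields per well) in human HepG2 liver cells. Dosing ran 72 hr, 0.39–200 uM, 0.5% DMSO; bidirectional curve fitting versus DMSO baseline.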

A short description of assay [18]: APR_HepG2_NuclearSize_72hr: Apredica 72-hour HepG2 Assay for Nuclear Size (AID 2282925). The following applies: high-content imaging, actives raise or lower the signal. The gist of the method: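 Read-out: nuclear diameter from Hoechst 33342 images (ArrayScan, 20x, six fields/well), via cell-cycle image analysis. HepG2 were dosed 0.39–200 uM for 72 hr in 0.5% DMSO. Bidirectional fit relative to DMSO.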

A short description of assay [19]: APR_HepG2_MitoMembPot_72hr: Apredica 72-hour HepG2 Assay for Mitochondrial Membrane Potential (AID 2282917). The note with it: imaging, actives raise or lower the signal. Summed up: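 HepG2 cells dosed 72 hr with compound at 0.39–200 uM in duplicate, 0.5% v/v DMSO final. Mitochondria stained with 250 nM MitoTracker Red CMXRos for 30 min before formaldehyde fixation, imaged by high-content fluorescence; bidirectional fit versus DMSO.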

The source made the active and inactive calls. Rule for the calls: active = hit-call score of the fitted dose curve at least 0.9, where 1 is the maximum; inactive = score below 0.9.

What is called AC50 is the concentration giving half of the maximal activity seen.

Regarding `COc1cccc(-c2ccc(/C=C\CN3CCCCCC3)cc2Cl)c1`, the concentration at half-maximal activity (AC50) in [1] is 87.1 µM (active); in assay [2], 59.5 µM (active); in assay [3], 74.8 µM (active); in assay [6], 23.8 µM (active); in assay [7], 30.8 µM (active); in [8], 84.2 µM (active). Also, the AC50 is 28.6 µM (active) in [9]; 22.5 µM (active) in assay [10]; 17.6 µM (active) in assay [11]; 48.9 µM (active) in assay [13]; 32.3 µM (active) in [14]; 69.3 µM (active) in assay [15]. Further, the values for the AC50 in [16] and in assay [18] were 22.5 µM (active) and 62 µM (active), respectively. The call in assay [4], in assay [5], in [12] and in assay [17] was inactive.
As to `Nc1cccc(N)c1`, the result in assay [1], in [2], in assay [3], in assay [4], in assay [5] and in assay [6] was inactive. For the same compound, the call in [7], in [8], in assay [10], in [11], in assay [12] and in assay [14] was inactive. The outcome in assay [15], in assay [16], in assay [17] and in [18] was inactive. Moreover, in assay [13], the AC50 is 48.3 µM (active).
`Cc1ccc(S(=O)(=O)O)cc1C`: the result in [1], in assay [2], in assay [3], in [4], in assay [5] and in assay [6] was inactive. Further, the outcome in [7], in assay [8], in assay [10], in assay [12], in assay [13] and in [14] was inactive. Moreover, the call in [15], in assay [16] and in assay [18] was inactive. Further, the concentration at half-maximal activity (AC50) in assay [9] and in [17] was 0.0391 µM (active) throughout.
`O=c1n(CC2CO2)c(=O)n(CC2CO2)c(=O)n1CC1CO1` (centres undefined): the AC50 is 0.225 µM (active) in assay [1]; 1.8 µM (active) in [3]; 24.4 µM (active) in assay [4]; 50 µM (active) in assay [6]; 11.3 µM (active) in assay [7]; 0.224 µM (active) in assay [8]. Further, the AC50 in assay [10] is 15.2 µM (active); in assay [11] it was 15.8 µM (active); in [13], 17.8 µM (active); in assay [15], 31.6 µM (active); in assay [16], 5.06 µM (active); in assay [17] it was 50 µM (active). For the same compound, the call in [2], in [5], in assay [19], in [12] and in assay [14] was inactive.

Values taken from PubChem BioAssay (EPA / NIEHS).
